We go through 31 molecules from ChEMBL document CHEMBL1157539, “Thousands of chemical starting points for antimalarial lead identification” (Nature, 2010).

Format in all cases: functional
In assay [1] the test system is Plasmodium falciparum. Briefly: GSK_TCMDC: Inhibition of Plasmodium falciparum 3D7 in whole red blood cells, using parasite LDH activity as an index of growth. Test compounds present at 2uM.
For assay [2], the system named is Plasmodium falciparum. Briefly: GSK_TCMDC: Inhibition of Plasmodium falciparum Dd2 in whole red blood cells, using parasite LDH activity as an index of growth. Test compounds present at 2uM.
The next assay relates to HepG2. Description: GSK_TCMDC: Percent inhibition of human HepG2 cell line. Test compounds present at 10uM.

With `Cc1cccc2c3c([nH]c12)C1(CCN(Cc2ccccc2)CC1)NC(C(=O)NCc1ccccc1)C3` (stereo not drawn), the Inhibition (commonly the change of the read-out against control, counted positive when it falls) was 81% in the assay on Plasmodium falciparum [1], 8% in the assay with Plasmodium falciparum [2] and 0% in the assay with HepG2.
The corresponding values for `Cc1ccc(NS(=O)(=O)c2ccc(C(C)N3CCC(N4CCCCC4)CC3)cc2)cc1C` (stereo not drawn) are 97%, 82% and 66%.
Take `O=C(/C=C/c1ccc(Cl)c(Cl)c1)NCCCCCN1CCCC(C(=O)Nc2ccc(Cl)c(Cl)c2)C1` (stereo not drawn): the Inhibition in the assay with Plasmodium falciparum [1] is 100%; in the assay on Plasmodium falciparum [2], 11%; with HepG2, 53%.
The like results for `CCCCCCCN(Cc1ccc(OC(C)(C)C(=O)OCC)cc1)C(=O)Nc1ccccc1OC(F)(F)F` were, in that order, 95%, 68% and 0%.
The like results for `COc1ccc2nccc([C@@H](O)CN3CCC(NC(=O)c4ccc(Cl)c([N+](=O)[O-])c4)CC3)c2c1` were, in that order, 88%, 43% and 14%.
The corresponding values for `O=C(NCc1ccccc1)c1nn(CCCN2CCC(N3CCCC3)CC2)cc1-c1ccc(Cl)c(Cl)c1` are 100%, 89% and 29%.
In the case of `Br.Oc1ccc(CNCCCCCCNCCc2ccc(Cl)cc2)cc1O`, the results for the Inhibition in the assay with Plasmodium falciparum [1], in the assay on Plasmodium falciparum [2] and in the assay with HepG2 were 94%, 7% and 2%, respectively.
The corresponding values for `CN(C)CCNc1ncnc2c1[nH]c1ccc(Cl)cc12` are 100%, 8% and 7%.
Turning to `c1ccc(CN2CCC(NCc3cccc(-c4cncc5ccccc45)c3)CC2)cc1`, the figures for the Inhibition with Plasmodium falciparum [1], with Plasmodium falciparum [2] and with HepG2 were 92%, 11% and 29%, respectively.
The like results for `CCCc1nc2c(N3CC(NC(=O)/C=C/c4ccccc4)C3)cccc2n1C1CC1` were, in that order, 83%, 68% and 1%.
The corresponding values for `COc1ccc(NC(=O)/C=C/c2ccc(Cl)c(C(F)(F)F)c2)cc1OCCN(C(C)C)C(C)C.O=C(O)C(F)(F)F` are 95%, 28% and 18%.
The like results for `CNCCNCc1cccc(-c2cccc(-c3nc4cc(F)ccc4[nH]3)c2)c1.O=C(O)C(F)(F)F` were, in that order, 98%, 15% and 20%.
For `Cc1cc(C(F)(F)F)cc(-n2ncc(-c3ccc(C(=O)NCCNCc4ccccc4)cc3)c2N)n1.O=C(O)C(F)(F)F`, the Inhibition came out at 91% in the assay on Plasmodium falciparum [1], 9% in the assay with Plasmodium falciparum [2] and 98% in the assay on HepG2.
Take `Cc1ccc(C2CC(=O)CC(c3ccccn3)C2[N+](=O)[O-])cc1` (stereo not drawn): the Inhibition stood at 97% in the assay on Plasmodium falciparum [1], 2% with Plasmodium falciparum [2] and 5% in the assay on HepG2.
On to `Cc1ccc(CNC(=O)c2cnc(N3CCN(c4ccncc4)CC3)c(Cl)c2)cc1.O=C(O)C(F)(F)F`, for which the Inhibition with Plasmodium falciparum [1] is on record as 92%; in the assay with Plasmodium falciparum [2], 6%; with HepG2, 27%.
The like results for `Cc1ccc(CNC(=O)[C@H](Cc2ccccc2)Nc2cc(C)nc(NCC3CCCCC3)n2)cc1.O=C(O)C(F)(F)F` were, in that order, 100%, 89% and 0%.
The corresponding values for `COc1ccc(CC(=O)Nc2ccc(Nc3nc(C)cc(N4CCCC4)n3)cc2)cc1` are 100%, 65% and 56%.
With `CCc1ccccc1-c1csc(C(=O)NCC2CCN(Cc3ccc(C(C)(C)C)cc3)C2)c1.O=C(O)C(F)(F)F` (stereo not drawn), the Inhibition was determined as 90% in the assay with Plasmodium falciparum [1], 15% in the assay on Plasmodium falciparum [2] and 25% in the assay on HepG2.
The like results for `COc1ccc(C#Cc2ccc(-c3c(C)[nH]c(C)c(Cl)c3=O)cc2)cc1` were, in that order, 97%, 97% and 0%.
The corresponding values for `O=C(Nc1cccc2ccccc12)N1CCC(NS(=O)(=O)c2cccc(C(F)(F)F)c2)CC1` are 95%, 1% and 0%.
The corresponding values for `CC1(C)N=C(N)N=C(N)N1c1cc(Cl)c(Cl)c(Cl)c1.CCS(=O)(=O)O` are 93%, 31% and 68%.
Turning to `Cn1cncc1C(=O)Nc1cccc(-c2cccc(-c3nc4ccccc4[nH]3)c2)c1`, the Inhibition worked out at 100% with Plasmodium falciparum [1], 35% with Plasmodium falciparum [2] and 9% in the assay on HepG2.
The corresponding values for `CC1CN(Cc2ccc(-c3ccc(-c4nc5ccccc5[nH]4)cc3)cc2)CC(C)O1.O=C(O)C(F)(F)F` (stereo not drawn) are 98%, 96% and 48%.
With `O=C(Nc1ccc(Cl)cc1)c1ccc(CN2CCCN(Cc3ccccc3)CC2)cc1.O=C(O)C(F)(F)F`, the figures for the Inhibition in the assay on Plasmodium falciparum [1], with Plasmodium falciparum [2] and in the assay on HepG2 were 96%, 2% and 46%, respectively.
The corresponding values for `CN(C)CCCN1CCN(C(=O)c2cc3cc(-c4ccccc4)ccc3n2S(=O)(=O)c2ccccc2)CC1` are 100%, 94% and 32%.
The corresponding values for `CCN1C(c2ccc(Cl)cc2)C(CNCc2ccccc2O)CC1(C)CO` (stereo not drawn) are 99%, 99% and 47%.
The corresponding values for `COc1ccc2nccc([C@@H](O)CN3CCC(NCc4nc5ccccc5s4)CC3)c2c1.O=C(O)C(=O)O` are 93%, 5% and 8%.
`CCCC(=O)NC(NC(=S)Nc1ccc([N+](=O)[O-])cc1)C(Cl)(Cl)Cl` (stereo not drawn): the Inhibition with Plasmodium falciparum [1] amounted to 93%; in the assay with Plasmodium falciparum [2], 14%; in the assay on HepG2, 10%.
The corresponding values for `Cc1cccc(-c2ccc(CNC3CCN(CC4Cn5c(=O)ccc6ccc(F)c4c65)CC3)cn2)c1.O=C(O)C(F)(F)F` (stereo not drawn) are 90%, 2% and 0%.
The like results for `Cc1cc(NC2CCCC2)nc(Nc2ccc(F)cc2)n1` were, in that order, 100%, 74% and 22%.
The like results for `CCCCCCN1CCN(Cc2cccc(NC(=O)c3cc4ccccc4s3)c2)CC1.O=C(O)C(F)(F)F` were, in that order, 93%, 68% and 20%.
